Experimental data taken from ChEMBL document CHEMBL3988442, “University of Dundee, Small-Polar-MMV Screening Library” (2021).

Key:
[1] = molecular target: T1, Aspartate--tRNA(Asp/Asn) ligase (Mycobacterium tuberculosis (strain ATCC 25618 / H37Rv)) (UniProt P9WFW3); assay: Assay for Asp RNA synthetase-1 from Mycobacterium tuberculosis; assay type: functional; parameters: scale not given: direction of the effect not stated beside the values; conditions: 30 µM; further: in the data most compounds retested in dose-response had high values
T1 sequence (whole entry): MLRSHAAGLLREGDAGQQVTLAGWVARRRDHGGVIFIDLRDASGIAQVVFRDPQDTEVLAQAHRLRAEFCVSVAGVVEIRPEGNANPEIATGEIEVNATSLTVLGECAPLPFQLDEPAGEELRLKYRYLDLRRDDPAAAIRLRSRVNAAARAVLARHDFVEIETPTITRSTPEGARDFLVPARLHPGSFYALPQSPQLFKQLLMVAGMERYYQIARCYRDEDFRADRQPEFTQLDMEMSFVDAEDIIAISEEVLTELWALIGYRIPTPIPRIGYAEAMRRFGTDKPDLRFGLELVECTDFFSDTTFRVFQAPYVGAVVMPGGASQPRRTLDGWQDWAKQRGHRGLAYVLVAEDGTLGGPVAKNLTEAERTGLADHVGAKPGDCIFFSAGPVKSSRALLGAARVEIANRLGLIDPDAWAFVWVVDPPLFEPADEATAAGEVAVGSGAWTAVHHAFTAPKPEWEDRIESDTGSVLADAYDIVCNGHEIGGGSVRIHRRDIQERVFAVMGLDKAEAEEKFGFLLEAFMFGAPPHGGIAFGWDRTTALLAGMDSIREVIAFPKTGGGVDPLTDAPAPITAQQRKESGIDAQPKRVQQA

[2] = molecular target: Shiga toxin 2 (Escherichia coli O157:H7) (UniProt P09385+P09386); assay: E. coli 0.157:H7 Shiga Toxin SOP - stx2 screening assay; assay type: functional; parameters: scale not given: direction of the effect not stated beside the values; conditions: 30 µM

| Structure (SMILES) | Percent Effect [1] [%] | Percent Effect [2] [%] |
| --- | --- | --- |
| CCCS(=O)(=O)NCc1cccnc1OCC | -1.52 | -6.28 |
| CCNc1cc2c(nn1)CCN(C(=O)Cc1noc3ccccc13)C2 | -2.87 | 24.9 |
| Cc1cc(C)n(CC2CCCCN2CCCS(N)(=O)=O)n1 (stereo unspecified) | -7.33 | -48 |
| CN(C)C[C@H]1OC[C@@H]2CCN(S(=O)(=O)c3ccccc3)C[C@@H]21 | 4.96 | -1.44 |
| CC(NC(=O)NCCOc1ccc(F)c(F)c1)c1nncn1C (stereo unspecified) | -4.5 | 27.5 |
| O=C(Nc1cccc(N2CCCC2)c1)C1CCCN1c1nccs1 (stereo unspecified) | 1.21 | -4.67 |
| Cc1csc(N2CCN(C(=O)Cc3ccsc3)CC2)n1 | 6.55 | -7.04 |
| Cc1nc(CN2CCc3nn(C(C)C)c(=O)cc3C2)oc1C | 7 | 0.318 |
| Cc1ccc(-c2nc(CN3CCn4c(nnc4C4CC4)C3)co2)cc1 | -1.28 | 10.1 |
| CCc1n[nH]c(C2CN(C(=O)c3cnns3)CCO2)n1 (stereo unspecified) | -0.228 | 10.8 |
| O=C(c1ccccc1N1CCOCC1)N1CCCC(n2cccn2)C1 (stereo unspecified) | 0.062 | 19.5 |
| Cc1ccc(OCCC(=O)NC2CCc3nc(C)cn3C2)cc1 (stereo unspecified) | 3.86 | -17.6 |
| Cc1ncccc1NC(=O)[C@H]1C[C@@H]2CCN(Cc3nccs3)C[C@@H]2O1 | -3.35 | 0.675 |
| CCn1nc(C)c2nnn(CC(=O)Nc3c(C)cccc3C)c(=O)c21 | -2.79 | -11.8 |
| CCC(C)(NCC(=O)Nc1nc(C)cs1)c1nc(C)cs1 (stereo unspecified) | 2.89 | -28.4 |
| O=C(Cn1ccnc1)N1C[C@@H]2CC[C@H](Oc3ccccc3Cl)[C@@H]2C1 | -0.551 | 13.9 |
| Cc1cnn(CCNCCCOc2ccccc2)c1 | -1.12 | -1.37 |
| Nc1cc(N2CCCC2c2cnccn2)ncn1 (stereo unspecified) | 6.36 | 0.702 |
| O=C1N(c2ccc(F)cc2)Cc2nc(=O)n(Cc3cccc(Cl)c3)n21 | 0.784 | -12.3 |
| CCC1CN(CCNC(C)=O)CCN1CCOC (stereo unspecified) | 15 | 16.5 |
| Cc1noc(Cl)c1CCC(=O)N1CCCCC1Cn1cccn1 (stereo unspecified) | 1.35 | -6.37 |
| CN(CCC#N)C(=O)CCOc1cccc(F)c1 | -3.59 | -25.6 |
| Cc1ccc(CN2CCC3(C2)C(=O)N(CC(C)C)c2ccccc23)s1 (stereo unspecified) | -0.155 | -42.5 |
| Cc1nn(C)c2c(N3CCN(C(=O)c4ccccc4)CC3)ncnc12 | 0.348 | -28.7 |
| CS(=O)(=O)c1snnc1C1CCN(Cc2ccncc2)CC1 | -6.42 | 0.0805 |
| CC(c1ccco1)N(C)Cc1nc2c(cnn2C)c(=O)[nH]1 (stereo unspecified) | -2.56 | -9.3 |

| Structure (SMILES) | Percent Effect [1] [%] | Percent Effect [2] [%] |
| --- | --- | --- |
| COc1ccccc1N1CCC(CNCc2cccc(OC)c2OC)C1 (stereo unspecified) | 10.8 | -7.96 |
| Cc1nc(CN2CCC(C(=O)O)(n3ccc(-c4ccco4)n3)CC2)co1 | -1.98 | -9.21 |
| COc1ccc(C2CC(=O)Nc3c2cnn3C)cc1 (stereo unspecified) | -0.607 | -21.4 |
| CCn1cc(NC(=O)NCC(O)COc2cccc(F)c2)cn1 (stereo unspecified) | 1.57 | 20.1 |
| COC(=O)CC(c1ccccc1)c1oc(C)cc(=O)c1O (stereo unspecified) | -2.11 | -6.67 |
| Fc1ccc(CN2CCC(c3n[nH]c4nccnc34)CC2)cc1F | 0.372 | -8.59 |
| CN(C)c1ncc(CN2CCOC(C(=O)Nc3ccccc3)C2)cn1 (stereo unspecified) | 6.13 | -0.28 |
| O=C(CO)N1CCC(c2cncc(-c3cccc(Cl)c3)n2)CC1 | 4.78 | -9.28 |
| CN(Cc1ncc(-c2ccccc2)o1)CC1CCCN1c1cccnn1 (stereo unspecified) | 0.259 | 5.15 |
| Cc1ccc2c(c1)OCCCC2NCc1nnc2n1CCCCC2 (stereo unspecified) | -4.58 | 3.72 |
| COc1ccc(-n2ccc(C(=O)N3CCC(C(N)=O)C3)n2)cc1 (stereo unspecified) | 1.17 | 19.6 |
| COc1cc(CNC(=O)CNc2cc(Cl)ccc2OC)ccn1 | 3.88 | 20.6 |
| O=C(NCCOc1cccc(Cl)c1)C1CC(=O)N(CC2CC2)C1 (stereo unspecified) | 0 | -10.5 |
| CC(NC(=O)CSCC#N)c1ccccc1 (stereo unspecified) | 2.98 | 13.3 |
| CNC(=O)CCc1cc(C)nc(C2CCCN2)n1 (stereo unspecified) | 7.7 | 9.84 |
| Cc1cnc2c(S(=O)(=O)NCC3CCS(=O)(=O)C3)cccc2c1 (stereo unspecified) | 3.04 | -5.77 |
| CC(C)(C)c1n[nH]c(C2CN(C(=O)c3cc(Cl)c[nH]3)CCO2)n1 (stereo unspecified) | -4.97 | 0.626 |
| Cc1cn(-c2ccccc2)nc1NS(=O)(=O)c1cc(C(=O)O)cs1 | 5.52 | -40 |
| COc1ccc(CNC(=O)NC(C)Cn2cccn2)cc1O (stereo unspecified) | -1.61 | 17.6 |
| CCc1noc(C(C)N2CCN(Cc3noc(C)n3)CC2)n1 (stereo unspecified) | -5.46 | -10.9 |
| Cc1ccc([C@]2(O)CC[C@H]3CN(Cc4cc(C)c(O)c(C)c4)C[C@H]32)nc1 | 3.29 | -2.26 |
| COc1ccc(NC(C)C(=O)N2CCN(Cc3ccccc3)CC2)cn1 (stereo unspecified) | 3.97 | -11.8 |
| CNC(=O)NC(=O)Cn1cc(-c2ccccc2)cn1 | -2.46 | 5.7 |
| COc1cccc(COCC(=O)N2CCN(CC(C)(C)O)CC2)c1 | -1.7 | 9.82 |
| Cc1cn2c(n1)CCC(NC(=O)c1ccc(CS(C)(=O)=O)cc1)C2 (stereo unspecified) | -0.233 | -16.5 |
| COCCN(C)Cc1ccc(OC)c(OC(F)F)c1 | 2.53 | -37.4 |

| Structure (SMILES) | Percent Effect [1] [%] | Percent Effect [2] [%] |
| --- | --- | --- |
| CC(C)c1nn(C)c(N(C)C)c1CNCc1cccc(CN(C)C)c1 | 2.36 | 31.8 |
| CN(C)c1cc(C(=O)N2CCCC(n3cccn3)C2)ccn1 (stereo unspecified) | -2.86 | -7.48 |
| CNS(=O)(=O)c1ccc(C(=O)N2CCCC2c2ccccc2)o1 (stereo unspecified) | -0.871 | 34 |
| CCOCC(O)CN1CCN(C(=O)c2ccccc2Cl)CC1 (stereo unspecified) | -4.21 | 24.8 |
| Cc1ccccc1S(=O)(=O)N1CCCCC1c1ccn[nH]1 (stereo unspecified) | 0.632 | 35.1 |
| CC(CN1CCCC1)C(=O)N1CCC(c2nccn2CC2CC2)CC1 (stereo unspecified) | -0.479 | -15.6 |
| Clc1ccccc1C1(c2ccnc(-c3ccncc3)n2)CCNCC1 | 0.832 | -43.2 |
| COc1cc2ncn(CC(=O)NCCCN(C)C)c(=O)c2cc1OC | -2.9 | -29.9 |
| Cc1nn(C)c(N2CCOCC2)c1CNC1CCN(C(C)(C)C)CC1 | -0.171 | 1.07 |
| CCCNC(=O)c1cc2c(nc1O)CCC(C)C2 (stereo unspecified) | -2.53 | -21.4 |
| O=C1NCCN1C1CCN(Cc2nc(-c3ccoc3)no2)CC1 | -7.34 | -21.2 |
| CCN1CCC2(CC1)CC(NC(=O)NC)c1cc(C)ccc12 (stereo unspecified) | -5.21 | -9.91 |
| COCCCN1CCCN(C(C)c2nc(C3CC3)no2)CC1 (stereo unspecified) | -9.76 | -23.4 |
| N#Cc1ccccc1N1CCCN(C(=O)CCn2cccn2)CC1 | -10.7 | 3.42 |
| COc1ncccc1CN1Cc2nnn(C)c2C(COCC2CC2)C1 (stereo unspecified) | 4.09 | -10.1 |
| Cc1ccc(NC(=O)C2CSCN2C(=O)c2cnccn2)c(C)c1 (stereo unspecified) | 1.01 | -39.3 |
| Cc1ccc(C(=O)N2CCCC(C(=O)N3CCCCC3)C2)c(O)c1 (stereo unspecified) | -0.062 | 20.6 |
| CSCc1cccc(S(=O)(=O)N2CCSCC2)c1 | 0.639 | 0.0259 |
| Cc1nc(C)n(C2CCCN(C(=O)c3ccc(N(C)C)nn3)C2)n1 (stereo unspecified) | 0.605 | 11.2 |
| Cc1ccc(NC2CCN(C(=O)c3c(C)noc3C)CC2)nn1 | -3.12 | 7.22 |
| COc1cc(CCC(=O)NCC2CCCN2C)ccc1OCC(F)(F)F (stereo unspecified) | 1.43 | 22.2 |
| CCc1nc(C2CCCN2C(=O)CCn2cncn2)no1 (stereo unspecified) | 3.36 | 5.08 |
| CNc1cc2c(nn1)CCN(C(=O)c1ccoc1)C2 | 0.663 | 28.5 |
| CC(C)(C)C(=O)N1CCCC1c1nc(O)cc(-c2ccccn2)n1 (stereo unspecified) | -4.27 | 5.71 |
| Cc1cnn(CCNCc2csc(-c3ccc(F)cc3)n2)c1 | -1.03 | 13.4 |
| O=C(NCC1(N2CCOCC2)CCSC1)Nc1ccc(F)cc1 (stereo unspecified) | 2 | -8.73 |

| Structure (SMILES) | Percent Effect [1] [%] | Percent Effect [2] [%] |
| --- | --- | --- |
| Cc1cc(C(=O)N2CCc3nnc(N(C)C)cc3C2)c(C)n1C1CC1 | 0.451 | -0.445 |
| CCc1nccn1C1CCCN(C(=O)c2csc(COC)n2)C1 (stereo unspecified) | 4.12 | -14.9 |
| Cn1cc(CCNC(=O)NC2CCS(=O)(=O)C2)cn1 (stereo unspecified) | 2.01 | -8.38 |
| O=C(NCCNC(=O)c1scnc1Cl)c1ccccc1 | 2.84 | -34.6 |
| CC(NC(N)=O)C(=O)N1CCCN(Cc2nccn2C(C)C)CC1 (stereo unspecified) | 0.509 | 8.58 |
| Cc1noc(C)c1CCC(=O)N1CCCN(Cc2cscn2)CC1 | -0.789 | 27.4 |
| COc1ccccc1NC(=O)CSC1CCc2ccccc2NC1=O (stereo unspecified) | -0.871 | -1 |
| O=C(NCc1ccc(OCC2CC2)nc1)c1c(F)cccc1F | -0.03 | 0.72 |
| c1cnn(Cc2cn3c(n2)CN(Cc2nccs2)CC3)c1 | -2.35 | -23.5 |
| Cc1occc1C(=O)N1CCc2c(COCC3CC3)cncc2C1 | -0.443 | -11.9 |
| O=C(c1ccc2c(c1)OCO2)N1CCCC(n2cccn2)C1 (stereo unspecified) | 4.23 | 23.2 |
| CN(Cc1cccnc1)CC1CCCN1c1cccnn1 (stereo unspecified) | 1.15 | 6 |
| Cc1ccc(NS(=O)(=O)CC2=NC(=O)n3cccc3C2=O)cc1 | -1.02 | -73.8 |
| Cn1cccc1C(=O)N1CCC2(CC1)CN(c1cncnc1)C(=O)CO2 | -4.72 | -1.71 |
| O[C@H]1[C@H](n2cc(-c3cccnc3)nn2)c2ccccc2C12CCNCC2 | -2.48 | 7.64 |
| COCCc1noc(CN2CCCCC2Cn2nc(C)cc2C)n1 (stereo unspecified) | -0.417 | 1.32 |
| Cc1cnn(CC2CCCCN2CC(=O)Nc2c(C)n[nH]c2C)c1 (stereo unspecified) | -1.88 | -12.9 |
| CC(C)c1cc(C(=O)NCCN2CCCS2(=O)=O)n[nH]1 | -5.19 | -14.6 |
| COc1cc(NC(=O)c2cc(C)sc2C)c(C(=O)N(C)C)cc1OC | 7.46 | -44.2 |
| Cc1cc(CN2CCC(CNC(=O)c3nccc4ccccc34)C2)[nH]n1 (stereo unspecified) | 8.37 | -22.4 |
| CC(NC(=O)CCc1cccs1)c1nnc2n1CCC2 (stereo unspecified) | -0.379 | 3.4 |
| Cc1ccc(NC2CCN(C(=O)CCc3ccco3)CC2)nn1 | 0.0874 | 19.2 |
| CN(C)CC1CN(c2ncnc3[nH]ccc23)CCO1 (stereo unspecified) | -0.0146 | -33.5 |
| CCc1nc(C2CCCN(C(=O)c3ccc(OC(C)C)nc3)C2)no1 (stereo unspecified) | -1.24 | 17.3 |
| CC(C)C(=O)NCc1cccc(N2CCCCC2=O)c1 | -1.01 | 6.13 |
